The record followed here is PubChem BioAssay (NCATS).

Experiment in all cases: qHTS profiling for inhibitors of Plasmodium falciparum proliferation (AID 504749); further: nearly all actives have a fitted effect of over 60% in size
What all share (conditions): P. falciparum in erythrocytes, SYBR Green DNA, 72 h; series mostly up to 28.7 µM
For orientation: Quantitative high-throughput screening tests each substance at several concentrations.

The test system of one assay is CP217. The method, boiled down: (§1)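 Fluorescence of SYBR Green-bound parasite DNA, read at 485/535 nm, served as the growth measure. Infected erythrocytes were cultured with compound 72 h; artemisinin (0.29 uM) and DMSO wells defined the normalization range.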
A further assay deals with CP237. The essentials:
as §1

A further assay concerns CP238. The method, boiled down: as §1
A further assay has as its system CP247. The essentials:
as §1

The test system of the next assay is CP250. The essentials: as §1
The next assay deals with CP252. The method, boiled down: as §1
In the next assay the test system is CP256. The essentials:
as §1

The next assay relates to CP260. The method, boiled down: as §1
The next assay has as its system CP262. The method, boiled down:
as §1

The subject of the next assay is CP265. The method, boiled down:
as §1

Inconclusive results are not listed. Calls of active or inactive are those of the source. The call rests on the fitted dose curve; in most records, active means well fitted inhibition curve with a large enough effect; inconclusive means small, poorly fitted or top-dose-only effect; inactive means flat fitted curve, though single readings scatter.
Potency means the concentration at half of the fitted maximal effect.

As for `CC(C)NC[C@H](O)COc1ccc(CC(N)=O)cc1`, the outcome in the assay on CP217, in the assay with CP238, in the assay with CP247, in the assay on CP250, in the assay with CP252 and in the assay on CP256 was inactive. In the assay on CP262, the molecule was classed as inactive. Moreover, the Potency entry in the assay with CP237, with CP260 and with CP265 was “inactive” throughout.
As for `CCCCCCCCCCCCCCC[C@H](O)[C@H](N)CO`, the molecule was classed as inactive in the assay with CP217, in the assay on CP238, in the assay on CP247, in the assay on CP250, with CP252 and with CP256. Also, in the assay on CP262, the outcome was inactive. Further, the Potency entry with CP237, in the assay with CP260 and in the assay on CP265 was “inactive” each time.
As to `CC(O)C(O)[C@H]1CNc2nc(N)[nH]c(=O)c2N1` (stereo not given in full), the call in the assay with CP217, in the assay on CP238, in the assay on CP247, in the assay on CP250, in the assay on CP252 and in the assay on CP256 was inactive. In addition, the molecule was called inactive in the assay with CP262. Moreover, the Potency entry with CP237, in the assay on CP260 and with CP265 was “inactive” each time.
As to `c1ccc(C2CN3CCSC3=N2)cc1` (stereo not given), the Potency in the assay with CP237 was 3.98 µM (active); in the assay on CP260 it was 10 µM (active); in the assay on CP265, 4.47 µM (active). Also, in the assay on CP262, the result was inactive.
As for `CCCCCCCCCCCCCCCCCCOC[C@H](COP(=O)([O-])OCC[N+](C)(C)C)OC`, the result with CP217, with CP238, in the assay with CP247, with CP250, in the assay with CP252 and in the assay on CP256 was inactive. Moreover, the call in the assay on CP262 was inactive. Further, the Potency result in the assay with CP237 and with CP265 was “inactive” throughout.
Take `CN1C2CCC1CC(OC(c1ccccc1)c1ccccc1)C2` (stereo not given): the molecule was called inactive in the assay with CP238. For the same molecule, the Potency entry in the assay on CP265 was “inactive”.
